Data on 25 compounds can be found in PubChem BioAssay (NCATS).

The nature of assay [1]: P-glycoprotein substrates identified in KB-8-5-11 adenocarcinoma cell line, qHTS therapeutic library screen (AID 1346987). Also: nearly all actives have a fitted effect of over 65% in size. Also: potency is read from the fitted curve at half-maximal effect. An outline of the steps:
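P-gp-mediated resistance screen: KB-8-5-11 cells treated 72 h with compounds in dose-response. CellTiter-Glo viability.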

Assay [2] can be described thus: NS1 protein of Zika virus - qHTS assay to identify small molecule inhibitors in human HEK 293 cells (AID 1347053). Also: series mostly up to about 46 µM; nearly all actives have a fitted effect of over 55% in size. An outline of the steps:
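HEK 293; 20 h pre-culture, 37 C/5% CO2; cpd 1 h pre-infection; ZIKV MR766, MOI = 0.5, 24 h, 37 C; TR-FRET NS1 readout (two anti-NS1 Abs); norm. to no-virus vs infected.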
In general terms: qHTS replaces the single test concentration by a dilution series.

Assay [3] can be described thus: qHTS for Inhibitors of the Functional Ribonucleoprotein Complex (vRNP) of Lymphocytic Choriomeningitis Arenaviruses (LCMV): Viability assay - alamar blue signal for LCMV Primary Screen (AID 1347085; calls by dose curve; tested in HEK293 reporter line; also: series mostly up to about 57 µM; nearly all actives have a fitted effect of over 80% in size).
Assay [4] concerns the target Nucleoprotein (Lymphocytic choriomeningitis virus (strain Armstrong)) (UniProt P09992). The experiment in a line: qHTS for Inhibitors of the Functional Ribonucleoprotein Complex (vRNP) of Lymphocytic Choriomeningitis Arenaviruses (LCMV): LCMV Primary Screen - GLuc reporter signal (AID 1347086; calls by dose curve; also: series mostly up to about 57 µM; nearly all actives have a fitted effect of over 70% in size).
The nature of assay [5]: qHTS of pediatric cancer cell lines to identify multiple opportunities for drug repurposing: Primary screen for TC32 cells (AID 1347089). Also: nearly all actives have a fitted effect of over 60% in size. Also: potency is read from the fitted curve at half-maximal effect. The procedure, abridged:
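In the primary qHTS, MIPE compounds were tested at 11 concentrations (0.78 nM to 46 µM) and NPC compounds at 8 (0.59 nM to 46 µM) on TC32 cells for 48 h. CellTiter-Glo luminescence gave viability.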

The nature of assay [6]: qHTS of pediatric cancer cell lines to identify multiple opportunities for drug repurposing: Primary screen for DAOY cells (AID 1347090). Also: nearly all actives have a fitted effect of over 55% in size. Also: potency is read from the fitted curve at half-maximal effect. An outline of the steps: (§1)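 Eight- or eleven-point concentration series, 48 h treatment at 37 degrees C in growth media; readout CellTiter-Glo luminescence. Potency and efficacy were taken from the concentration-response curves.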
A short description of assay [7]: qHTS of pediatric cancer cell lines to identify multiple opportunities for drug repurposing: Primary screen for SJ-GBM2 cells (AID 1347091). Also: potency is read from the fitted curve at half-maximal effect. An outline of the steps:
as §1

Assay [8] can be described thus: qHTS of pediatric cancer cell lines to identify multiple opportunities for drug repurposing: Primary screen for A673 cells (AID 1347092). Also: nearly all actives have a fitted effect of over 45% in size. Also: potency is read from the fitted curve at half-maximal effect. An outline of the steps: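 48 h compound exposure, A673, 500-1,000 cells/well, 37 degrees C/5% CO2. MIPE: 11-point, 0.78 nM-46 µM; NPC: 8-point, 0.59 nM-46 µM (final). Readout CellTiter-Glo luminescence after 15 min RT.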
Assay [9] is described as follows: qHTS of pediatric cancer cell lines to identify multiple opportunities for drug repurposing: Primary screen for SK-N-MC cells (AID 1347093). Also: potency is read from the fitted curve at half-maximal effect. An outline of the steps:
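Metabolically active cells were quantified by ATP-dependent luminescence (CellTiter-Glo, 15 min at room temperature) following 48 h treatment. Cells had been plated at 500-1,000 per well and settled for 5 h beforehand.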

The nature of assay [10]: qHTS for Inhibitors of the Functional Ribonucleoprotein Complex (vRNP) of Lassa (LASV) Arenavirus: LASV Primary Screen - GLuc reporter signal (AID 1347082; calls by dose curve; tested in HEK293 reporter line; also: series mostly up to about 57 µM; nearly all actives have a fitted effect of over 60% in size).
Assay [11] can be described thus: qHTS for Inhibitors of the Functional Ribonucleoprotein Complex (vRNP) of Lassa (LASV) Arenavirus: Viability assay - alamar blue signal for LASV Primary Screen (AID 1347083; calls by dose curve; tested in HEK293 reporter line; also: series mostly up to about 57 µM; nearly all actives have a fitted effect of over 80% in size).

Inconclusive results are not listed. Calls of active or inactive are those of the source. Unless noted, calls follow the shape of the dose curve; as a rule, active = well fitted curve in the direction sought with a large enough effect; inconclusive = small, poorly fitted or top-dose-only effect, or another doubt; inactive = no such curve, though single readings can be large; an effect the other way counts as inactive or inconclusive.

Nucleoprotein (Lymphocytic choriomeningitis virus (strain Armstrong)), sequence (P09992 whole entry, looked up): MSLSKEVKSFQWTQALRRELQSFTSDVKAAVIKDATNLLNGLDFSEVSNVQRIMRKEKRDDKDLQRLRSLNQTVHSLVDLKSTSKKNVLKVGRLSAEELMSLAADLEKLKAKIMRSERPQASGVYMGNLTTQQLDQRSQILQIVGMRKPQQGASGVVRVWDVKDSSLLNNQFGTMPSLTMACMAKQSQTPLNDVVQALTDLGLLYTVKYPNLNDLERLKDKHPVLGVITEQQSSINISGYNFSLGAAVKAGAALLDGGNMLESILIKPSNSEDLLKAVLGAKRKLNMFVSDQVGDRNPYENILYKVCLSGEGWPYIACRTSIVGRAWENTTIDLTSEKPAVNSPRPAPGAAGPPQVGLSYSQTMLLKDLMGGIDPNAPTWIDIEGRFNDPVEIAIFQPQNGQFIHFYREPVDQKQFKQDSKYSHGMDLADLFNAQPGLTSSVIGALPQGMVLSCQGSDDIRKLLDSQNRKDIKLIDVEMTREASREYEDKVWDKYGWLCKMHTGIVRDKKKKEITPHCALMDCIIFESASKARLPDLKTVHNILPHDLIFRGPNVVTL

For `C[C@](O)(CS(=O)(=O)c1ccc(F)cc1)C(=O)Nc1ccc(C#N)c(C(F)(F)F)c1`, the Potency in assay [1] is 14600 nM (active); in assay [6], 743 nM (active); in assay [7] it was 3720 nM (active); in assay [8], 2960 nM (active); in assay [9], 469 nM (active). The outcome in assay [2] was inactive. In addition, the Potency result in [3], in assay [4] and in assay [5] was “inactive” each time.
With `CN1C(=O)NC(=O)C(C)(C2=CCCCC2)C1=O` (stereo not given), the Potency entry in assay [1], in assay [10], in assay [11], in [3], in [4] and in assay [5] was “inactive” each time. The Potency result in [6], in assay [7], in assay [8] and in assay [9] was “inactive” each time. Besides, the compound was classed as inactive in assay [2].
Take `C[C@H](N)C(=O)c1ccccc1`: the Potency result in assay [1], in assay [10], in [11], in assay [3], in assay [4] and in assay [5] was “inactive” throughout. In addition, the Potency result in [6], in assay [7], in assay [8] and in assay [9] was “inactive” throughout. Moreover, in assay [2], the call was inactive.
Turning to `C[C@H]1[C@@H]2Cc3ccc(O)cc3[C@@]1(C)CCN2C`, the Potency result in assay [1], in assay [10], in assay [11], in assay [3], in [4] and in [5] was “inactive” in each case. The Potency result in [6], in assay [7] and in assay [8] was “inactive” each time. For the same compound, the compound was classed as inactive in assay [2].
As to `COP(=S)(OC)SCN1C(=O)c2ccccc2C1=O`, the Potency result in assay [1], in assay [10], in assay [11], in assay [3], in [4] and in assay [5] was “inactive” in each case. Moreover, the Potency entry in [7] is “inactive”. The compound was classed as inactive in [2].
In the case of `C[C@@H](N)[C@@H](O)c1ccccc1`, the Potency entry in assay [1], in [10], in [11], in assay [3], in assay [4] and in [5] was “inactive” throughout. In addition, the Potency entry in [6], in [7], in [8] and in assay [9] was “inactive” throughout. Moreover, the compound was classed as inactive in [2].
`COc1cc(CCN)cc(OC)c1OC`: the Potency result in [1], in [10], in assay [11], in assay [3], in assay [4] and in assay [5] was “inactive” throughout. The Potency entry in [7] and in assay [8] was “inactive” in each case. Besides, the compound was classed as inactive in [2].
With `CC(Cc1ccccc1)N(C)Cc1ccco1` (stereo not given), the outcome in assay [2] was inactive. In addition, the Potency entry in assay [10], in assay [11], in assay [5], in assay [7], in [8] and in assay [9] was “inactive” in each case.
Regarding `COc1cccc2c1C(=O)c1c(O)c3c(c(O)c1C2=O)C[C@@](O)(C(=O)CO)CC3OC1CC(N2CCOC(OC)C2)C(O)C(C)O1` (stereo not given in full), the outcome in assay [2] was inactive. The Potency in [5] is 26.4 nM (active); in assay [6], 42.2 nM (active); in assay [8] it was 26.6 nM (active).
In the case of `C[C@]12CC[C@@H]3c4ccc(OC(=O)N(CCCl)CCCl)cc4CC[C@H]3[C@@H]1CC[C@@H]2O`, the result in assay [2] was inactive. For the same compound, the Potency result in [10], in [11], in assay [3], in [4], in assay [5] and in [8] was “inactive” each time.
For the compound `CN1CCC(O)(c2ccc(F)cc2)C(C(=O)c2ccc(F)cc2)C1` (stereo not given), the Potency result in [1], in assay [10], in assay [11], in assay [3], in assay [4] and in assay [5] was “inactive” throughout. In addition, the Potency entry in assay [7], in assay [8] and in [9] was “inactive” in each case.
In the case of `CCC1(c2ccccc2)C(=O)N(COC)C(=O)N(COC)C1=O`, the Potency result in [1], in assay [10], in assay [11], in assay [3], in assay [4] and in [5] was “inactive” throughout. Further, the Potency entry in assay [6], in [7], in assay [8] and in assay [9] was “inactive” throughout.
As to `CC(C)C[C@H](CN)CC(=O)O`, the Potency result in [1], in assay [10], in assay [11], in assay [3], in assay [4] and in assay [5] was “inactive” each time. The Potency result in [6], in assay [7] and in [8] was “inactive” throughout. In addition, the Potency in assay [9] is 23500 nM (active).
For `NNc1ccccc1`, the Potency entry in assay [1], in assay [10], in assay [11], in [3], in [4] and in assay [5] was “inactive” each time. For the same compound, the Potency entry in assay [7] and in assay [8] was “inactive” throughout.
As for `CC[N+]1(CC)CCC(OC(=O)C(O)(c2ccccc2)c2ccccc2)C1` (stereo not given), in assay [2], the compound was called inactive. For the same compound, the Potency entry in assay [10], in assay [11], in assay [3], in assay [4], in [5] and in [7] was “inactive” in each case. For the same compound, in assay [8], the Potency result was “inactive”.
On to `C=CCC1(C(C)CC)C(=O)NC(=O)NC1=O` (stereo not given), for which the compound was called inactive in assay [2]. Besides, the Potency entry in assay [10], in assay [11], in assay [3], in [4], in assay [5] and in [6] was “inactive” each time. Further, the Potency entry in assay [7], in assay [8] and in assay [9] was “inactive” each time.
Turning to `O=c1[nH]c(=O)n([C@H]2C[C@H](O)[C@@H](CO)O2)cc1F`, the Potency result in assay [10] was “inactive”.
As to `COC(=O)[C@@H](N)CCCN/C(N)=N/[N+](=O)[O-]`, the Potency entry in assay [1], in assay [10], in [11], in [3], in assay [4] and in assay [5] was “inactive” throughout. Moreover, the Potency entry in assay [6], in assay [7], in assay [8] and in assay [9] was “inactive” each time.
For the compound `CCN[C@@H](C)Cc1cccc(C(F)(F)F)c1`, the Potency entry in assay [1], in assay [10], in assay [11], in [3], in [4] and in [5] was “inactive” throughout. Further, the Potency entry in assay [7], in assay [8] and in assay [9] was “inactive” each time.
Consider `CC(Cc1ccccc1)NCCn1cnc2c1c(=O)n(C)c(=O)n2C` (stereo not given), for which the compound was classed as inactive in assay [2]. Besides, the Potency result in assay [10], in assay [11], in assay [3], in assay [4], in [5] and in [6] was “inactive” in each case. The Potency result in assay [7] and in assay [8] was “inactive” throughout.
Turning to `C[C@]12Cc3cn[nH]c3C[C@@H]1CC[C@@H]1[C@@H]2CC[C@@]2(C)[C@H]1CC[C@]2(C)O`, in assay [2], the call was inactive. Further, the Potency result in assay [10], in assay [11], in [3], in assay [4], in assay [5] and in assay [8] was “inactive” throughout.
For the compound `COP(=S)(OC)Oc1ccc(S(=O)(=O)N(C)C)cc1`, the Potency result in assay [1], in [10], in assay [11], in assay [3], in assay [4] and in [5] was “inactive” each time. Besides, the Potency result in assay [6], in assay [7] and in [8] was “inactive” each time.
Consider `c1ccc(CN2CCNCC2)cc1`, for which the Potency result in assay [1], in [10], in assay [11], in assay [3], in assay [4] and in assay [5] was “inactive” each time. The Potency entry in [7], in [8] and in assay [9] was “inactive” throughout.
On to `Cc1nc2ccc(CN(C)c3ccc(C(=O)N[C@@H](CCC(=O)O)C(=O)O)s3)cc2c(=O)[nH]1`, for which, in [10], the Potency entry was “inactive”.
As for `C=CCC1([C@H](C)CCC)C(=O)NC(=O)NC1=O`, the Potency result in [1], in assay [10], in [11], in assay [3], in [4] and in [5] was “inactive” throughout. The Potency entry in assay [7] and in [8] was “inactive” each time.
